The text below walks through data of the supplement of paper PMC11417369.

In all, about 25,000 sequences were measured (“ln(normalized median fluorescence intensity)”: median about 9.7, highest 2% from about 11 on). The full list was thinned out, with the highest values kept by preference.

The assay deals with PfAP2-HC AP2 domain (GST-tagged). Briefly: gcPBM binding intensity (ln(normalized median fluorescence intensity)); higher = stronger DNA binding. In short, it runs like this: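 Using an Agilent 4 × 180k array, primer-extended double-stranded 36-bp intergenic genomic probes and negative controls were exposed for 1 h to GST-fused P. falciparum DNA-binding domains expressed in E. coli. Binding was carried out in 1× PBS with 1% milk, 0.2 mg/ml BSA, 0.5% salmon testes DNA and 0.03% Triton X-100, and protein was detected with Alexa488 anti-GST antibody and a 488 nm scan. Binding intensity is the highest Masliner-normalised natural-log median intensity across replicate spots of either probe orientation.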
For “ATTGCATTTGTAGATAATACAATATGGATTGTTATA [CACACA_negctrl_site1749]”, the “gcPBM binding intensity (ln)” value turned out to be 9.44.
The value for “AAAAAAATAAAACACACACACAAAAAAATAAAAATA [CACACA_site465]” was 10.8; that for “ATATATATTTTATTATGTACATATAAATATTACACA [XGTACX_site4062]” was 9.57.
The value for “TCTCATAGTAAACACACACACACACCCACATATATA [CACACA_site5034]” was 10.6; that for “TAAACATACAGATACACACACACACCCACAGAGACA [CACACA_site4429]” was 10.6.
Consider “GGATTTATTATATATACACACATACATATATATATA [CACACA_site8669]”, for which the “gcPBM binding intensity (ln)” value was determined as 9.88.
“AGAAGCATACATCAAGCACACACACCCACACCCACA [CACACA_site8014]”: the “gcPBM binding intensity (ln)” value came to 11.4.
The value for “ATAAACATATCAATATGTACATATTTTTGTTTGTAT [XGTACX_site7018]” was 9.77; that for “AAAATATATTAAGGCACACACATACATATTTATATA [CACACA_site7707]” was 10.2; that for “ATAAAAAAAGGACACACACACATATATATATATATA [CACACA_site5662]” was 10.8.
To “CATTTGCACACGCACACACACATAAAAAGAAAAATA [CACACA_site6297]” belongs 11.1; to “AAAATATATTAAGGCACACACATACAGATATATATA [CACACA_site5951]”, 11.1; to “CTTATATTTAGACACACACACAATAAAATGAAAAAA [CACACA_site1031]”, 10.3.
To “AAAAAAAAAAAACACACACACACACTAATATATAAA [CACACA_site8302]” belongs 10.9; to “ATTATTATACACAAATGTACATGTGAATTTTTTTTC [XGTACX_site6982]”, 9.63.
“ATAGACAGCGCACAAACACACAAACACCCACCCACA [CACACA_site8043]”: the “gcPBM binding intensity (ln)” value was 10.1.
To “TAAAGTATTACAACCACACACACACCGATATATTAT [CACACA_site9382]” belongs 10.8; to “CATAAAATATAAAACACACACACATATATATATATA [CACACA_site223]”, 10.7.
Regarding “ACCTAAAAGGTATAATATATAAATAAAAAAAAAAAT [CACACA_negctrl_site134]”, the “gcPBM binding intensity (ln)” value is 9.72.
The value for “AGTATACACAAACACACACACACAAAAAAAAAAAAA [CACACA_site8036]” was 10.7; that for “ATAATTCATGTTTAGTGTACAAAAAATTAAAGCAAC [XGTACX_site8891]” was 9.87.
Regarding “TAAAGAAAAAGAGAATGTACATGAGAAAAGTATACT [XGTACX_site7472]”, the “gcPBM binding intensity (ln)” value is 9.79.
The value for “ATTATTTAAAAAAAATGTACATAATAAATATGAACG [XGTACX_site4010]” was 9.58; that for “TATATACACCCACATACACACAAATAAAAAAACACC [CACACA_site3414]” was 10.5; that for “AGCAACCCCCTAGCTACACACATATAGATATAAATA [CACACA_site6577]” was 10.6.
For the sequence “CAAAACATTTTATCTACACACATATATAAATAAATA [CACACA_site3220]”, the “gcPBM binding intensity (ln)” value came out at 9.77.
The value for “AATTAACAAAAACACACACACACACCGACAAAAAAA [CACACA_site4444]” was 10.9.
To “TATTAATACAGACACACACACACACCCAATAAAATA [CACACA_site243]” belongs 10.8; to “GCTTGGATATATTAATGTACTTATATATTATGTTGT [XGTACX_site3768]”, 9.82; to “TATATATATGGACACACACACACATATATATATATA [CACACA_site6121]”, 11.3.
The value for “TAAAAGGATACATATACACACATATATATATATATA [CACACA_site2791]” was 9.85; that for “CCATTTACATTGTGAAGTACTAAAAAAAAATGTAGA [XGTACX_site7882]” was 9.48; that for “AACATATTAATGTACACACACCCACGCACAAACAAA [CACACA_site7320]” was 10.4.
Regarding “CTTACCAAAAAACACACACACACAAAATATATAAAT [CACACA_site1870]”, the “gcPBM binding intensity (ln)” value was 11.2.
To “AAAAAAAAAAAAAAAACACACATACCCATATATTTT [CACACA_site6013]” belongs 9.85; to “ATAAATATTGGGTGCACACACATAATATATATATAT [CACACA_site2272]”, 10.2.
To “AGATACAAGCACTATAGTACACATACTAAAAATATA [XGTACX_site5849]” belongs 9.73; to “AAAAATTATGGACACACACACATATATATATATATT [CACACA_site4717]”, 10.3; to “TATTTATTAAAACACACACACACACCCACAAAATAA [CACACA_site241]”, 10.5.
Regarding “ATATTTTTTTATAAATGTACAAAAATAATATTGCAT [XGTACX_site7399]”, the “gcPBM binding intensity (ln)” value is 9.48.
The value for “ACAATTTACACTTAAACACACAAAAAAAAGTTATAT [CACACA_site7056]” was 9.98; that for “AAAAAAAAAAAAAACACACACACACGCATACACATA [CACACA_site7364]” was 10.7.
To “CATATAAAAAGACACACACACACATATATATATATA [CACACA_site940]” belongs 10.8; to “AAAAAAAGAAAAAAAACACACACAAATATAAATAAA [CACACA_site8309]”, 10.9; to “TATAATAATCCACAAGCACACACACCCACATATATA [CACACA_site8343]”, 11.3.
To “AAGAAAAAATGATGAATAGAGATCAAATCTATATAT [TGCATGCA_negctrl_site29]” belongs 9.65; to “TTAAAAAATCACAACACACACACACGCAAAAAAAAA [CACACA_site6793]”, 10.8.
Consider “ATACATATGTATATTTGTACATATTAGACAATCTTA [XGTACX_site6706]”, for which the “gcPBM binding intensity (ln)” value is 9.37.
Take “TATATATATAGACACACACACATATAAATAAATAAA [CACACA_site444]”: the “gcPBM binding intensity (ln)” value was found to be 10.4.
For “TTTATTAAACTTGACACACACACACCCACATATATA [CACACA_site760]”, the “gcPBM binding intensity (ln)” value was 10.2.
For “ATTATATATATCAGGTGTACGTAAAAAAAATGGACG [XGTACX_site1028]”, the “gcPBM binding intensity (ln)” value is 9.88.
For “AAAAAGAAAAAACTTACACACATATATACCCCCATG [CACACA_site4463]”, the “gcPBM binding intensity (ln)” value was 10.2.
To “AAAAAAAAAATATACACACACACATACACATAAATA [CACACA_site3808]” belongs 10.4.
On to “AAAAAATCACGACACACACACACACTAAAAAAAAAA [CACACA_site6792]”, for which the “gcPBM binding intensity (ln)” value is 11.3.
On to “TTTTTAGAAAGACATGCATGTAATAAAAATAAATAA [TGCATGCA_site685]”, for which the “gcPBM binding intensity (ln)” value was 9.82.
The value for “AAAGCACCCATGCACACACACAAAGGAAAAGAAAAA [CACACA_site6249]” was 10.3; that for “TATATATATAAAAAAAGTACGTATTTAATAAAAATA [XGTACX_site4992]” was 9.88.
